# Assay results from PubChem BioAssay (NCI).
# This is part of a sample that, as a whole, favours compounds with a hit. Of some 83,000 tested, about 20% had one in any assay.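 Treatment: one concentration, 48 hours, 96-well format. Scoring: percent growth, with anything below 10 considered active.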 A number with no mark means an inactive call. The source made the active and inactive calls.
# Key:
# Assay in all cases: NCI-60 one-dose screen, 48 h (100 = growth as untreated, 0 = no growth, -100 = all killed)
# Details in all cases: 10 µM unless noted
# [1] = test system: HCT-15 colon
# [2] = test system: HT29 colon
# [3] = test system: SNB-75 CNS
# [4] = test system: SNB-19 CNS
# [5] = test system: U251 CNS
# [6] = test system: PC-3 prostate
# [7] = test system: SK-MEL-5 melanoma
# [8] = test system: UACC-62 melanoma
# [9] = test system: LOX IMVI melanoma
# [10] = test system: SK-MEL-28 melanoma
Structure (SMILES),growth [1],growth [2],growth [3],growth [4],growth [5],growth [6],growth [7],growth [8],growth [9],growth [10]
CCOC(=O)C(CC(c1ccccc1)N1CCCCC1)[N+](=O)[O-] (stereo not given),74.9%,95.4%,86%,89.5%,73.7%,67.2%,91.2%,59.9%,63.8%,98.8%
N#C/C(=C\c1ccc[nH]1)c1cc2ccccc2[nH]1,50.2%,80.2%,62.2%,78.5%,69.7%,58%,57.2%,67.8%,75.2%,98.5%
CCC12CCC3c4ccc(O)cc4CCC3C1CC(O)C2O (stereo not given),57.4%,96.9%,65.8%,90.1%,56.5%,85.5%,63.4%,67.6%,81%,67.2%
COc1ccc(NS(=O)(=O)c2ccc(-c3cnc(C4CC4)o3)cc2)cc1,29.7%,19%,44.9%,67.8%,56.5%,67%,51.3%,49.4%,50.8%,66.3%
FC(F)(F)Oc1ccc2c(c1)C[C@H]1C[C@@H](c3ccoc3)N2O1,95.1%,99.9%,99.5%,105%,94.5%,92.8%,115%,98.8%,91.8%,108%
O=C(N/N=C(\CS(=O)(=O)c1ccccc1)c1cc2ccccc2oc1=O)c1ccccc1,107%,108%,93.2%,99.8%,96.3%,98.3%,105%,97.9%,96.6%,107%
NC(=S)N/N=C1\c2ccccc2-c2c(F)c(F)c(F)c(F)c21,62.8%,52.8%,95.7%,89%,63.9%,80.3%,102%,93.4%,86.6%,113%
C[C@]1(CO)C[C@@H](O)C[C@]2(C)[C@@H]1CC[C@@]13C[C@@H]4[C@@H](C[C@H]12)[C@]4(C)C3,103%,105%,88.9%,95.7%,104%,99%,99%,94.1%,107%,103%
Oc1ccc(Cl)cc1CNc1nc2ccccc2[nH]1,15.9%,-46% (active),70.5%,111%,55%,-5.5% (active),49%,-68.1% (active),-78.1% (active),-82.6% (active)
O=C(Nc1ccccc1)Oc1cccc2cccnc12,74.5%,28.5%,83%,99.3%,70.5%,70.1%,96.9%,108%,61%,97.6%
COc1ccc(C2SC(C)C(=O)N2CCc2cccs2)cc1OC (stereo not given),87.8%,91.6%,69.1%,86.9%,83.2%,65.7%,49.4%,73.5%,81.9%,108%
O=[N+]([O-])c1ccc2nc(N/N=C/c3ccc(O)cc3)sc2c1,53.4%,78%,73.7%,77.9%,45.9%,38.4%,58.1%,81.7%,49.7%,89%
COc1ccc(C2OCC(C)(C)CO2)cc1OC,106%,109%,102%,112%,94.8%,95%,96.5%,99.9%,95.2%,121%
COc1ccc(-c2nc3sc(C)cn3c2/C=C/C(=O)c2cc(OC)c(OC)c(OC)c2)cc1,48.1%,60.1%,55.8%,75.6%,47.1%,19%,4.08% (active),36.7%,48.8%,41.4%
O=C1NC(=S)S/C1=C\c1cccc([N+](=O)[O-])c1,93.3%,109%,83.8%,98%,92.7%,88.1%,89.9%,70%,88.9%,112%
Cc1cccc2c(=O)c3c(sc12)c(NCCNCCO)nc1ccccc13,0.304% (active),-55.4% (active),32.8%,49.6%,13.4%,38.7%,39.5%,26%,-89.8% (active),-67.4% (active)
CCCCCCCCCCCCCCn1c2ccccc2c2c3c(c4c5cc(OC)ccc5oc4c21)C(=O)NC3=O,94.9%,103%,81.4%,105%,99.8%,107%,102%,101%,103%,107%
COc1ccc(-c2cc(=O)oc3c4c(ccc23)OCN(Cc2ccc(F)cc2)C4)cc1,64.3%,42.4%,69.7%,72.2%,59%,54.9%,3.99% (active),61.6%,73%,83.4%
OC[C@@H](O)[C@@H](O)CO,102%,106%,100%,98.3%,98.7%,97.2%,104%,98.3%,91.3%,112%
Cc1ccc(S(=O)(=O)c2ccc3[nH]c(=O)[nH]c(=O)c3c2)cc1,103%,107%,92.4%,94.3%,95.1%,86.2%,103%,92.9%,101%,114%
Fc1c[c-]c(-c2ccccn2)c(F)c1.Fc1c[c-]c(-c2ccccn2)c(F)c1.[Cl][Pt+].[Cl][Pt+].c1ccc([PH+](C[PH+](c2ccccc2)c2ccccc2)c2ccccc2)cc1,90.8%,7.78% (active),20.1%,17.8%,15%,14.9%,-70.8% (active),3.59% (active),20.5%,16.1%
O=C(CC(O)c1ccccc1)Nc1ccccn1 (stereo not given),101%,103%,85.9%,92.1%,102%,93.2%,116%,98.3%,98.4%,103%
Cc1ccccc1-n1nnc(C(=O)Nc2nc(-c3ccccc3)c(-c3ccccc3)s2)c1C,67.3% [50 µM],78.7% [50 µM],5.92% [50 µM] (active),49.5% [50 µM],76.6% [50 µM],63.2% [50 µM],80.5% [50 µM],69.9% [50 µM],80.7% [50 µM],87.2% [50 µM]
COc1ccccc1CNCCCCCCCCCCCCN1C(=O)c2ccc3c4c(ccc(c24)C1=O)C(=O)N(CCCCCCCCCCCCNCc1ccccc1OC)C3=O,77.7%,53.4%,-13.3% (active),58.1%,-28.6% (active),27.7%,78.4%,105%,56.4%,81.1%
O=C(N/N=C/c1ccc2c(c1)OCO2)c1cnn2c1NC(c1ccccc1)C2 (stereo not given),28%,26.7%,54.8%,62.9%,69.6%,50.2%,37.3%,32.7%,26.4%,71.8%
Cc1ccc(C2SCC(=O)N2NC(=O)c2[nH]c3ccc(F)cc3c2-c2ccccc2)cc1 (stereo not given),89.8%,74.4%,71.4%,88.5%,81%,59.9%,89.6%,78.1%,91.2%,97.5%
OB(O)c1ccccc1,102%,101%,101%,114%,101%,101%,113%,109%,101%,117%

Structure (SMILES),growth [1],growth [2],growth [3],growth [4],growth [5],growth [6],growth [7],growth [8],growth [9],growth [10]
O=C1/C(=C/c2ccccc2F)CNC/C1=C\c1ccccc1F,-0.826% (active),-35.4% (active),32.5%,3.94% (active),-85.3% (active),4.63% (active),-88.4% (active),-58.3% (active),-83.5% (active),-91.1% (active)
O=C1Nc2ccc(Cl)cc2/C1=N/N=C(c1ccccc1)c1ccccc1,87.2%,98.3%,74.5%,62.7%,94.5%,86.2%,99%,84.6%,87.5%,117%
CCCCCCCC/C=C\CCCCCCCCOc1cccc(CC(=O)NCC[N+]2(C)CCCCC2)c1,102%,27%,50.7%,56.7%,51.6%,22.1%,89.4%,70.1%,74.5%,98.7%
O=C(NCc1ccc(F)cc1)C1CN(c2ccc(Cl)cc2)N(c2ccc(Cl)cc2)C1=O (stereo not given),45.1%,25.6%,36.7%,78.1%,56.6%,61.9%,52.9%,42%,72.3%,74.9%
CCC(C)Oc1cc(/C=N/NC(=O)c2cnn3c2NC(c2ccccc2)C3)ccc1OC (stereo not given),23.9%,15%,-12.2% (active),38.6%,34.8%,25.3%,21.2%,36%,26.1%,59.1%
CCCCC1COc2cccc3c(SCC(=O)N(C)c4cccc5ccccc45)cc[n+]1c23 (stereo not given),94.3%,103%,104%,98.7%,99.3%,95.8%,98.5%,99.9%,91.2%,111%
COc1cc(OCc2cccc(-c3ccc(C(O)c4nccs4)cc3)c2C)cc(OC)c1C=O (stereo not given),32.3%,48.7%,69.6%,70.4%,60.6%,52.2%,-78.1% (active),-4.45% (active),48.8%,57.3%
CC1CCCCN1S(=O)(=O)c1ccc(CN=C=S)cc1 (stereo not given),19.2%,50.5%,69.3%,77.9%,68.8%,74.4%,91.5%,84.5%,3.54% (active),88.5%
COc1ccc(Cn2c(Br)c3c(c2-c2cc(OC)c(OC)c(OC)c2)CCc2sc(N)nc2-3)cc1,18.8%,-12.4% (active),-0.745% (active),55.4%,21.8%,28.8%,10.1%,25.5%,33.5%,33.9%
CCOC(=O)n1cc(C2=C(c3cn(C)c4ccccc34)COC2=O)c2ccccc21,12.2%,9.6% (active),26.4%,30.5%,14.9%,28.3%,-7.08% (active),26.1%,18.7%,47.7%
O=C1N/C(=C\c2ccccc2)c2ncccc21,101%,113%,91.8%,104%,104%,102%,105%,102%,99.2%,119%
Cc1nc2ccc(Cl)cc2n1C,113%,98.8%,103%,99.5%,99.7%,101%,99.6%,106%,108%,117%
Nc1cc2[nH]c(=O)c3ccccc3c2cc1Br,52.6%,111%,57%,93.6%,84%,81.5%,67.2%,80.7%,74.5%,97.8%
NC(=O)c1cccc(-n2ccc3cc(NC(=O)Nc4ccc(Cl)c(Cl)c4)ccc32)n1,59.7%,60.9%,68.5%,86.3%,66.7%,73.3%,74.1%,83.2%,81.9%,88.1%
O=C1NC(=O)C2(CCCC2C(=O)O)N1 (stereo not given),99.1%,108%,83.4%,106%,96.7%,92.6%,110%,103%,91.1%,110%
Cc1ccc(C)c2c1sc1nc3nc4sc5ccccc5n4c(=N)c3c(=O)n12,102%,104%,73.7%,89.4%,107%,71.5%,94.6%,120%,92.6%,110%
O=C1C(Cl)=C(NCCCN2CCOCC2)C(=O)c2ccccc21,79.5%,93.7%,78.3%,91.5%,98.3%,79.6%,67.5%,94.8%,54.2%,104%
Cc1c(NCC(=O)Nc2nc3ccccc3[nH]2)c(=O)n(-c2ccccc2)n1C,94.5%,105%,94.3%,97%,96.7%,92.7%,100%,102%,97.1%,110%
Clc1ccccc1Nc1ccc2nnc(-c3ccncc3)n2n1,91.8%,99.2%,96.2%,107%,97.4%,75.7%,97.9%,98.4%,96.1%,122%
O=c1c2c(=NCCN3CCCC3)cc3c(=O)n(CCCN4CCOCC4)c(=O)c4ccc(c(O)n1CCCN1CCOCC1)c2c4-3,-11.8% (active),-16.9% (active),-88.8% (active),1.06% (active),5.11% (active),-20.8% (active),-14.9% (active),-49.7% (active),-6.84% (active),-32.9% (active)
FCOC(C(F)(F)F)C(F)(F)F,103%,107%,109%,108%,94.1%,106%,103%,104%,101%,126%
COc1ccc(/C=C2\SC(=O)N(CN3CCN(c4cc5c(cc4F)c(=O)c(C(=O)O)cn5C4CC4)CC3)C2=O)cc1,106%,111%,85.1%,100%,99.8%,97.6%,97.2%,98.1%,79.9%,112%
Cl.Fc1c[c-]c(-c2ccccn2)c(F)c1.[Pt].c1ccc([PH+](CC[PH+](c2ccccc2)c2ccccc2)c2ccccc2)cc1,-76.2% (active),-73.5% (active),-94.2% (active),-76.4% (active),-62.2% (active),-70.1% (active),-99.3% (active),-81% (active),-82.4% (active),-94.1% (active)
CON=C1C[C@]2(C[C@@H]3C[C@@H](C/C=C(\C)C[C@@H](C)/C=C/C=C4\CO[C@@H]5[C@H](O)C(C)=C[C@@H](C(=O)O3)[C@]45O)O2)O[C@H](/C(C)=C/C(C)C)[C@H]1C,48.4%,32.4%,140%,63.3%,39.5%,13.5%,65.1%,70.6%,55.3%,85.8%
O=S(=O)(Nc1ccc(Cl)c(Cl)c1)c1ccc(-c2cnc(C3CC3)o2)cc1,23.9%,10.2%,-3.4% (active),30.9%,22.1%,14.2%,25%,26.8%,45.6%,58.3%
COc1ccc(/C=N/NC(=O)c2cnn3c2NC(c2ccccc2)C3)cc1OC1CCCC1 (stereo not given),70%,90.6%,84.3%,87.7%,83%,79.1%,78.8%,83%,85.2%,108%
COC(=O)c1c2c(c(C)[n+]([O-])c1C)C(=O)C=C(NCc1cccc(OC)c1)C2=O,-74.8% (active),2.57% (active),-97.7% (active),-88.4% (active),-39.3% (active),-2.04% (active),-97.2% (active),-68.1% (active),-79.7% (active),-22.3% (active)
